NS1 function inh: qHTS Assay for Inhibitors of Influenza NS1 Protein Function; Potency, µM (titrated, usually from 46.1 µM), inactives show top-dose activity, positive = more growth; hit rate 0.4% among 270,000; calls by dose curve; note: potency is the fitted concentration of half-maximal effect; actives are rising curves; nearly all actives have a fitted effect of over 50% in size
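S. cerevisiae expressing influenza A NS1, grown in glucose, washed, then diluted 1:100 into pH 6.0 -URA galactose medium with 23 nl compound. Growth recovery read as OD600; NS1-free strain serves as control.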
Pf growth 96h: Primary qHTS for delayed death inhibitors of the malarial parasite plastid, 96 hour incubation; P. falciparum luciferase reporter growth, 96 h; AID 504834, 2011; Potency, µM (series often up to 28.7 µM), for the others: at the highest dose activity change, negative = inhibition, actives largely listed as inhibitors; hit rate 6.9% among 320,000; note: potency is the fitted concentration of half-maximal effect; % is set by controls: 0 for no effect and ±100 for the full control effect
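96 h incubation, 37 C, 5% CO2, of luciferase-reporter P. falciparum-infected RBCs (2% hematocrit, 0.05% parasitemia final) with test compounds; endpoint luminescence.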
CHX counter: Cycloheximide Counterscreen for Small Molecule Inhibitors of Shiga Toxin; cell reporter, cycloheximide protein synthesis inhibition counterscreen; max response, %; hit rate 12% among 300,000; AID 2314, 2010; in the data active = max response mostly above about 13%, no sharp cut-off; inactive = mostly below about 14%; note: read at 38.3 µM for the half of the compounds with a filed dose; 0% is about no effect
SARS PLP yeast: qHTS of Yeast-based Assay for SARS-CoV PLP | S. cerevisiae expressing SARS-CoV PLpro, growth rescue | Potency, µM (series often up to 32.9 µM), without a hit: at the highest dose activity, positive = growth rescue, usual class: activators | hit rate 0.19% among 330,000 | AID 485353, 2010; calls by dose curve; note: potency is the fitted concentration of half-maximal effect; 0% is about no effect; nearly all actives have a fitted effect of over 55% in size
Shiga toxin inh: A qHTS for Small Molecule Inhibitors of Shiga Toxin | Vero cells, Shiga toxin protein synthesis inhibition reporter | inhibition, % at 38.7 µM | hit rate 9.2% among 290,000 | AID 2315, 2010; in the data active = inhibition mostly above about 28%, no sharp cut-off; inactive = mostly below about 43%; note: 0% is about no effect
Pf growth 48h: Primary qHTS for delayed death inhibitors of the malarial parasite plastid, 48 hour incubation | hit rate 5.9% among 310,000 | Potency, µM (top dose mostly 28.7 µM), for inactives: at the top dose activity change, negative = inhibition, hits mostly inhibitors | P. falciparum luciferase growth in erythrocytes, 48 h; note: potency is the fitted concentration of half-maximal effect; % is set by controls: 0 for no effect and ±100 for the full control effect
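Cell-based growth assay: transgenic P. falciparum expressing firefly luciferase, cultured in red cells within RPMI 1640 containing 0.5% w/v Albumax, 24 mM bicarbonate and gentamycin. A drop in luciferase activity indicates inhibition.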
An asterisk follows results filed as active; ? = inconclusive; . = no result shown; [ ] = dose if it differs, or a comment. Shown are actives, neighbours in structure and some others; about 21% of the full set was active somewhere. Unless noted, calls come from the whole dose curve; as a rule, active = well fitted inhibition curve with a large enough effect; inconclusive = small, poorly fitted or top-dose-only effect, or another doubt; inactive = no such curve, though single readings can be large or run the other way.

SMILES | NS1 function inh | Pf growth 96h | CHX counter | SARS PLP yeast | Shiga toxin inh | Pf growth 48h
CCOC(=O)c1sc(=NC(=O)c2ccc(Cl)s2)n(C)c1C | 2% | 155% | 31* | -1% | 59* | 126%
CC(=O)Nc1c(-c2ccc(F)cc2)nc2ccccn12 | 13% | 7% | -1 | -9% | 32 | .
CCCC[C@H](NC(C)=O)C(=O)N[C@H]1CC(=O)NCCCC[C@@H](C(N)=O)NC(=O)[C@H](Cc2c[nH]c3ccccc23)NC(=O)[C@H](CCCN=C(N)N)NC(=O)[C@@H](Cc2ccccc2)NC(=O)[C@H](Cc2cnc[nH]2)NC1=O | . | . | 44 | . | . | .
Cc1ccc(NC(=O)C(=O)NC2CCCCC2)cc1 | -3% | 202% | 12* | 5% | 3 | .
COc1ccc(/C=C/C(=O)Nc2ccccc2C(F)(F)F)cc1 | -2% | 147% | 24* | -5% | 59* | 74%
CCOC(=O)N1CCN(CC(=O)Nc2ccccc2C(=O)Nc2ccccc2)CC1 | . | 39% | . | -1% | . | -25%
O=C(Nc1ccc(Cl)c([N+](=O)[O-])c1)c1cnccn1 | -5% | ? | -1 | -15% | 4 | -5%
CCN(Cc1nc2ccccc2c(=O)[nH]1)C(=O)c1cccc(OCc2c(C)noc2C)c1 | . | ? | . | 2% | . | 6.6µM*
Cc1cc(C(=O)Nc2ccc(N3CCOCC3)cc2)c2ccccc2n1 | -10% | 13µM* | -1 | -2% | -6 | 9.3µM*
COC(=O)C1=C(C)N(Cc2ccccc2)C(=NCC2CC2)N[C@H]1c1ccc(Br)cc1 | 6% | ? | -5 | 7% | -3 | ?
CC(C)(C)c1ccc(C(=O)NCC(=O)N2CCC3(CC2)NCCc2[nH]cnc23)cc1 | -15% | 15% | -2 | -1% | -5 | 24%
CN(C)CCNC(=O)/C(=C/c1ccc(-c2cccc(Cl)c2)o1)NC(=O)c1ccccc1 | 7% | 13% | -8 | -29% | -15 | 13µM*
COc1ccccc1N1CCN(C(=O)/C=C/c2ccccc2)CC1 | -15% | 108% | 15 | -12% | 19 | ?
O=C(CSc1cccc[n+]1[O-])CSc1cccc[n+]1[O-] | -48% | 0.19µM* | 7 | -5% | -8 | 9.3µM*
Clc1ccc(Nc2nc3ccccc3n3nnnc23)cc1 | 2% | . | 12 | -10% | 2 | ?
C/C(Cn1cnc([N+](=O)[O-])n1)=N\NC(=O)c1ccccc1O | 5% | 35% | 24* | 2% | 39* | 3%
CCN1CCN(c2nc3c(C)cccn3c(=O)c2/C=C(\C#N)S(=O)(=O)c2ccc(Cl)cc2)CC1 | 2% | 13% | -1 | 0% | -7 | -10%
CCN(CC(=O)Nc1ccc(OC)cc1)C(=O)c1cc(S(=O)(=O)N(C)C)ccc1N1CCCC1 | . | -9% | . | 11% | . | ?
Cn1c2c(c(=O)n(C)c1=O)C(c1ccc(Cl)cc1)C(C#N)=C(N)O2 (stereo unspecified) | 2% | ? | 3 | 8% | -5 | 7%
O=C(CCCN1C(=O)C(c2ccccc2)Oc2cccnc21)NCCc1ccc(Cl)cc1 (stereo unspecified) | 9% | 9.3µM* | 1 | -2% | 6 | ?
Cc1ccc(-n2c(C)cc(=O)cc2C)cc1[N+](=O)[O-] | -5% | 0% | -5 | 6% | -12 | 22%
CN(C)c1ccc(NC(=O)CSc2nnc(-c3cnccn3)n2C)cc1 | 10% | ? | 13* | 4% | 37 | -19%
Cc1ccc(Oc2ccc(OCC(=O)NC(CC(C)C)C(=O)O)cc2)cc1 (stereo unspecified) | . | 25% | 1 | -2% | -5 | -16%
Cc1ccc(O)c(NC(=O)C2CC(c3cccc(Br)c3)=NO2)c1 (stereo unspecified) | 27% | ? | 4 | 12% | 4 | ?
COc1ccccc1/C=C/C=C1\Oc2c(ccc(O)c2CN(C)C)C1=O | 18% | ? | 13* | -2% | 29 | 2.6µM*
SMILES | NS1 function inh | Pf growth 96h | CHX counter | SARS PLP yeast | Shiga toxin inh | Pf growth 48h
COC(=O)c1ccc(COC(=O)CNC(=O)c2ccco2)cc1 | -83% | . | -1 | 3% | -36 | 30%
Cc1cc(C)c(S(=O)(=O)Nc2ccc(N(C)C)cc2)c(C)c1-n1cnnn1 | -43% | 1% | 43* | -2% | 76* | 25%
Cc1ccc(-c2ccc(OCC(=O)N3CCOCC3)cc2)cc1 | -16% | . | 42* | -8% | 62* | 70%
CCc1nc2c(oc3ccccc32)c(=O)[nH]1 | 7% | 82% | 22* | -7% | 35 | ?
C=CCN1C(=O)c2ccccc2Sc2ccc(C(=O)N3CCN(C)CC3)cc21 | -11% | 9.3µM* | 1 | 1% | -4 | ?
FC(F)(F)c1cnc2c(c1)Nc1ccccc1S2 | -9% | 23% | 13* | 8% | 44 | 23%
O=C(O)c1cccc(-c2ccc(/C=N/n3cnnc3)o2)c1 | -8% | 95% | 2 | 2% | -1 | 12%
O=C(N/N=C/c1ccoc1)c1ccc([N+](=O)[O-])cc1 | 7% | 53% | 13 | -4% | 10 | 16%
COC(=O)CNC(c1ccccc1)c1cc(Br)ccc1N (stereo unspecified) | 6% | 24% | 0 | -1% | 14 | 8%
COc1ccccc1NC(=O)Cn1nnc(C(=O)NCCc2ccccc2)c1N | 7% | ? | -2 | -1% | -5 | 11%
COC(=O)c1ccc2nc(Nc3nc4ccc(F)cc4s3)sc2c1 | 5% | 28% | 28* | -28% | -34 | 41%
O=C(CSc1nnnn1-c1ccccc1)c1ccco1 | . | 0% | 36* | -1% | 27 | 44%
Cc1cc(C)cc(NC(=O)c2cccc3c2C(=O)N(C2CCCCC2)C3)c1 | 12% | 12µM* | -1 | . | -4 | ?
COCCN(CCOC)C(=O)c1ccc(CSc2nc3ccccc3s2)cc1 | 4% | -1% | 32* | -7% | 53* | 32%
COc1cc(SC)ccc1C(=O)Nc1ccncc1 | -8% | -17% | 33* | -4% | 50 | -12%
CCS/C(N)=N/N=C/c1cc(C)ccc1O | -8% | . | 53* | -3% | 50 | 192%
Cc1cc(Cl)ccc1NC(=S)N1CCOCC1 | 8% | ? | -2 | 12% | 2 | 0%
COCCCn1c(-c2ccc(OC)cc2)nc2nc3ccccc3nc21 | -4% | . | 23 | 6% | 21 | 16%
CC(=O)N1CCN(C(=O)COC(=O)COc2c(C)cc(C)cc2C)CC1 | . | -18% | . | 3% | . | -24%
O=C(COc1ccc(Br)cc1)OCC(=O)N1CCOCC1 | . | . | . | -3% | . | .
CCCCN1CCCCC1C(=O)Nc1c(C)cccc1C (stereo unspecified) | . | 1% | . | . | . | -2%
C/C(=N\NC(=O)c1ccc(NS(=O)(=O)c2cccs2)cc1)c1cccs1 | . | 12% | 17 | -1% | 15 | -7%
COc1ccc(/C=C/C(=O)CCC(=O)O)cc1 | 4% | 4% | 32* | 1% | 56* | 33%

Screening results deposited in PubChem BioAssay by National Center for Advancing Translational Sciences (NCATS).
